Experimental data taken from PubChem BioAssay (EPA / NIEHS).
Several values for one entry are separate records, joined by “and”; a condition that tells them apart may be missing. Identical values can stand only once. Activity calls are given as the source filed them. The calls were made as follows: active = hit-call score of the fitted dose curve at least 0.9, where 1 is the maximum; inactive = score below 0.9.

What was measured:
Settings in all cases: mRNA level, 48 h; actives raise or lower the signal
[1] = read-out: Cytochrome P450 (CYP1A1), CYP1A1 (gene 1543); assay: LTEA_HepaRG_CYP1A1: Life Technologies and Expression Analysis (LTEA) Assay for Cytochrome P450 (CYP1A1) using HepaRG (AID 2283454)
Outline: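 Differentiated HepaRG cells in serum-free induction medium were exposed in duplicate for 48 h to eight half-log concentrations up to 100 uM in 0.5% DMSO. CYP1A1 mRNA was quantified by TaqMan qRT-PCR, normalized to ACTB, GAPDH and POLR2A.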

[2] = read-out: CFLAR gene, CFLAR (gene 8837); assay: LTEA_HepaRG_CFLAR: Life Technologies and Expression Analysis (LTEA) Assay for CFLAR gene using HepaRG (AID 2283455)
Outline: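 HepaRG, 48 h exposure, 8-pt conc-response (100 uM top, half-log), 0.5% DMSO vehicle, duplicates. CFLAR expression by qRT-PCR; ACTB/GAPDH/POLR2A normalization; gain or loss fit vs DMSO baseline.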

[3] = read-out: Forkhead box O1 (FOXO1), FOXO1 (gene 2308); assay: LTEA_HepaRG_FOXO1: Life Technologies and Expression Analysis (LTEA) Assay for Forkhead box O1 (FOXO1) using HepaRG (AID 2283456)
Outline: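 Readout is FOXO1 transcript level by multiplexed qRT-PCR against three housekeeping genes, curve-fitted in both directions relative to 0.5% DMSO vehicle. Human HepaRG cultures received chemicals for 48 h, up to 100 uM in half-log steps.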

[4] = read-out: growth arrest and DNA damage 45 (GADD45A), GADD45A (gene 1647); assay: LTEA_HepaRG_GADD45A: Life Technologies and Expression Analysis (LTEA) Assay for growth arrest and DNA damage 45 (GADD45A) using HepaRG (AID 2283458)
Outline: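 Differentiated HepaRG cells exposed 48 h in serum-free induction medium to 8 concentrations, top 100 uM in half-log steps, 0.5% DMSO. GADD45A mRNA quantified by qRT-PCR, normalized to ACTB, GAPDH and POLR2A; bidirectional fit versus DMSO.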

[5] = read-out: Forkhead box O3 (FOXO3), FOXO3 (gene 2309); assay: LTEA_HepaRG_FOXO3: Life Technologies and Expression Analysis (LTEA) Assay for Forkhead box O3 (FOXO3) using HepaRG (AID 2283459)
Outline: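 HepaRG, 48 h post-dose; 8 conc., half-log from 100 uM, 0.5% DMSO, duplicates; serum-free induction medium. Readout: FOXO3 mRNA, TaqMan qRT-PCR, housekeeping-normalized. Bidirectional curve fit vs DMSO baseline.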

[6] = read-out: ABC Transporter (ABCB1), ABCB1 (gene 5243); assay: LTEA_HepaRG_ABCB1: Life Technologies and Expression Analysis (LTEA) Assay for ABC Transporter (ABCB1) using HepaRG (AID 2283460)
Outline: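 Expression of ABCB1 was quantified by qRT-PCR against three housekeeping genes after human HepaRG cultures received test chemicals for 48 hours. Concentrations spanned eight half-log steps topping at 100 uM in 0.5% DMSO; gain or loss of signal was fitted relative to vehicle.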

[7] = read-out: growth arrest and DNA damage 45 (GADD45B), GADD45B (gene 4616); assay: LTEA_HepaRG_GADD45B: Life Technologies and Expression Analysis (LTEA) Assay for growth arrest and DNA damage 45 (GADD45B) using HepaRG (AID 2283461)
Outline: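 Differentiated HepaRG cells, plated 48 h then switched to serum-free induction medium, were exposed 48 h in duplicate to eight half-log concentrations from 100 uM in 0.5% DMSO; mRNA quantified by qRT-PCR, normalized to ACTB/GAPDH/POLR2A, bidirectional fit versus DMSO.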

[8] = read-out: ABC Transporter (ABCC3), ABCC3 (gene 8714); assay: LTEA_HepaRG_ABCC3: Life Technologies and Expression Analysis (LTEA) Assay for ABC Transporter (ABCC3) using HepaRG (AID 2283462)
Outline: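 HepaRG cells in serum-free induction medium were exposed for 48 h in duplicate to 8-point half-log concentrations topping at 100 uM in 0.5% DMSO. ABCC3 mRNA was measured by qRT-PCR normalized to ACTB, GAPDH and POLR2A, with bidirectional fitting versus DMSO.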

[9] = read-out: ABC Transporter (ABCB11), ABCB11 (gene 8647); assay: LTEA_HepaRG_ABCB11: Life Technologies and Expression Analysis (LTEA) Assay for ABC Transporter (ABCB11) using HepaRG (AID 2283463)
Outline: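 ABCB11 transcript levels are read by Fluidigm TaqMan qRT-PCR after 48 h chemical treatment of human HepaRG cells. Concentrations span 100 uM downward in half-log steps with 0.5% DMSO; gain or loss is fitted against DMSO controls.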

Measured: AC50

C[Si](Cn1cncn1)(c1ccc(F)cc1)c1ccc(F)cc1
active: [1] 5.08 µM | [2] 50 µM | [3] 74.6 µM
not listed: [9]
inactive: all other assays above

CCCOCC(=Nc1ccc(Cl)cc1C(F)(F)F)n1ccnc1
active: [1] 12.8 µM | [2] 50 µM | [3] 50 µM | [5] 40 µM | [6] 80.5 µM | [7] 92 µM | [9] 17.6 µM
inactive: [4] | [8]

CCCCN(CC)c1c([N+](=O)[O-])cc(C(F)(F)F)cc1[N+](=O)[O-]
active: [1] 35.4 µM
inactive: all other assays above

COP(=O)(OC)C(O)C(Cl)(Cl)Cl (configuration not stated)
active: [4] 0.12 µM
not listed: [1] | [9]
inactive: all other assays above

CNc1cnn(-c2cccc(C(F)(F)F)c2)c(=O)c1Cl
active: [1] 3.99 µM | [5] 31.1 µM | [6] 74.9 µM | [7] 50 µM
inactive: [2] | [3] | [4] | [8]

CC(=NC#N)N(C)Cc1ccc(Cl)nc1
active: [1] 50 µM
inactive: all other assays above

CC[C@H](C)[C@H]1O[C@]2(C=C[C@@H]1C)C[C@@H]1C[C@@H](C/C=C(\C)[C@@H](O[C@H]3C[C@H](OC)[C@@H](O[C@H]4C[C@H](OC)[C@@H](NC)[C@H](C)O4)[C@H](C)O3)[C@@H](C)/C=C/C=C3\CO[C@@H]4[C@H](O)C(C)=C[C@@H](C(=O)O1)[C@]34O)O2
active: [1] 13.4 µM | [2] 16.9 µM | [3] 27.9 µM | [6] 23 µM | [7] 50 µM | [8] 31.6 µM | [9] 39.6 µM
inactive: [4] | [5]

CC(C)[C@H](C(=O)O[C@H](C#N)c1cccc(Oc2ccccc2)c1)c1ccc(Cl)cc1
active: [1] 34.8 µM | [6] 23.2 µM
not listed: [9]
inactive: all other assays above

Cc1ccn2nc(S(=O)(=O)Nc3c(F)cccc3F)nc2n1
inactive: all assays above

Cc1nn(-c2cc(NS(C)(=O)=O)c(Cl)cc2Cl)c(=O)n1C(F)F
active: [1] 50 µM | [6] 8.21 µM
not listed: [9]
inactive: all other assays above

CSc1nnc(C(C)(C)C)c(=O)n1N
inactive: all assays above

CNC(=O)Oc1cccc2c1OC(C)(C)O2
inactive: all assays above

COP(=O)(NC(C)=O)SC (configuration not stated)
not listed: [9]
inactive: all other assays above

O=C(O)c1cc(Oc2ccc(C(F)(F)F)cc2Cl)ccc1[N+](=O)[O-]
inactive: [2] | [3] | [5] | [8]
active: [1] 50 µM | [6] 50 µM

CCC(=NOC/C=C/Cl)C1=C(O)CC(C2CCOCC2)CC1=O (configuration not stated)
active: [1] 50 µM
inactive: all other assays above

CCNc1nc(Cl)nc(NC(C)(C)C#N)n1
active: [1] 24.9 µM
inactive: all other assays above

CCCOc1nn(C(=O)NS(=O)(=O)c2ccccc2C(=O)OC)c(=O)n1C
not listed: [9]
inactive: all other assays above

CCCCOC(=O)[C@@H](C)Oc1ccc(Oc2ccc(C#N)cc2F)cc1
active: [1] 23.3 µM
inactive: all other assays above

COc1cccc(C(=O)NN(C(=O)c2cc(C)cc(C)c2)C(C)(C)C)c1C
active: [1] 50 µM | [6] 4.33 µM | [9] 19.5 µM
inactive: all other assays above

CCc1cccc(C)c1N(C(=O)CCl)C(C)COC (configuration not stated)
active: [1] 62.6 µM
not listed: [9]
inactive: all other assays above

CC(C1CC1)C(O)(Cn1cncn1)c1ccc(Cl)cc1 (configuration not stated)
active: [1] 17 µM | [6] 13.1 µM
inactive: all other assays above

S=C1NCCN1
inactive: all assays above

O=[N+]([O-])c1cc(C(F)(F)F)c(Cl)c([N+](=O)[O-])c1Nc1ncc(C(F)(F)F)cc1Cl
active: [1] 9.68 µM | [2] 40.9 µM | [4] 33.6 µM | [5] 35.6 µM | [8] 13.2 µM | [9] 15.8 µM
inactive: [3] | [6] | [7]

CCCCOC(=O)c1ccccc1C(=O)O
active: [1] 36.1 µM
not listed: [8]
inactive: all other assays above

COc1cc(OC)nc(Sc2cccc(Cl)c2C(=O)O)n1
inactive: all assays above

Nc1c(Cl)cc([N+](=O)[O-])cc1Cl
inactive: [3] | [8]
active: [1] 7.36 µM | [2] 17.7 µM | [4] 78.9 µM | [5] 7.33 µM | [6] 31.1 µM | [7] 11.9 µM | [9] 37.4 µM

CCOP(=S)(OCC)Oc1ccc([N+](=O)[O-])cc1
active: [1] 15.4 µM
not listed: [9]
inactive: all other assays above

CCOP(=S)(Oc1cnc(C(C)(C)C)nc1)OC(C)C (configuration not stated)
active: [1] 35 µM | [6] 19.4 µM | [9] 1.84 µM
inactive: all other assays above

CCOC(=O)CC(SP(=O)(OC)OC)C(=O)OCC (configuration not stated)
active: [1] 30.8 µM | [9] 22.7 µM
inactive: all other assays above

COP(=O)(OC)OC(Br)C(Cl)(Cl)Br (configuration not stated)
active: [1] 50 µM
inactive: [3] | [5] | [6] | [7] | [8]

CCOP(=S)(OCC)OC(Cl)C(Cl)(Cl)Cl (configuration not stated)
active: [1] 74.3 µM
inactive: all other assays above

CN(C)NC(=O)CCC(=O)O
inactive: all assays above

CN(C)[C@@H]1C(=O)C(C(N)=O)=C(O)[C@@]2(O)C(=O)C3=C(O)c4c(O)cccc4[C@@](C)(O)[C@H]3[C@H](O)[C@@H]12
active: [1] 66.4 µM and 18.3 µM
not listed: [9]
inactive: all other assays above

CCOP(=S)(OCC)Oc1ccc2c(C)c(Cl)c(=O)oc2c1
active: [1] 6.37 µM | [6] 12.9 µM
inactive: all other assays above

Cc1cc(C2CC2)nc(Nc2ccccc2)n1
active: [1] 0.52 µM | [9] 74.6 µM
inactive: all other assays above
